110 sequences from publication PMC10668032, “Altered binding affinity of SIX1-Q177R correlates with enhanced WNT5A and WNT pathway effector expression in Wilms tumor” can be followed below.

Over roughly 33,000 sequences, “e-score” has its median near -0.05; the highest 2% begin near 0.38. Only a selection was taken, and the highest values are over-represented in it overall.

This experiment deals with T1, SIX1-Q177R homeodomain (human, UniProt Q15475 108-198, Q177R).
T1 sequence: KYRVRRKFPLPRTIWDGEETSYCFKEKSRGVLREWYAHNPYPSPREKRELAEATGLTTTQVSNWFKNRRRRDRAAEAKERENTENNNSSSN
As to the kind of experiment: universal protein binding microarray; Universal all-10-mer PBM (8x60K, AMADID 030236), 300 nM GST-tagged protein, Alexa Fluor 488 anti-GST; buffer, salt, pH and temperature not stated (as in Berger); high values mean tight binding. The conditions noted are these: protein: ivt; tags: N-terminal GST; dsDNA, one strand shown. A digest of the protocol:
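Binding of GST-tagged homeodomains is given as 8-mer E-scores from the Universal PBM Analysis Suite. The proteins were produced by in vitro transcription/translation, quantified by anti-GST western blot against a recombinant GST standard curve, and applied in duplicate at 300 nM final concentration to universal 'all 10-mer' protein binding microarrays (8×60K format).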
Regarding CACCACCG, the binding signal was 0.3551 ± 0.000962 E-score.

Turning to CTTTACCC, the binding signal was 0.171 ± 0.0198 E-score.

For the sequence ATGTGTAG, the binding signal is 0.183 ± 0.0469 E-score.

As to ACTCGGTG, the binding signal worked out at 0.368 ± 0.00838 E-score.

As for GCTTACAC, the binding signal amounted to 0.437 ± 0.0203 E-score.

With ATGTGTAC, the binding signal was determined as 0.23 ± 0.0242 E-score.

With AGGGAGTC, the binding signal came to 0.239 ± 0.00436 E-score.

As to AAGTGTGT, the binding signal turned out to be 0.215 ± 0.00375 E-score.

In the case of TCCCCTAA, the binding signal is 0.172 ± 0.0106 E-score.

In the case of ACTCCACC, the binding signal was 0.275 ± 0.00877 E-score.

Consider ACCCAAGA, for which the binding signal came to 0.163 ± 0.00205 E-score.

For ACGGTGCT, the binding signal was found to be 0.179 ± 0.0133 E-score.

As to CCGGTACA, the binding signal worked out at 0.224 ± 0.00738 E-score.

In the case of ACGCCGAT, the binding signal turned out to be 0.152 ± 0.0158 E-score.

Consider ACGTGTCA, for which the binding signal was determined as 0.4123 ± 0.00349 E-score.

Regarding CCCGACAC, the binding signal is 0.45 ± 0.0155 E-score.

AAGGGTGT: the binding signal came to 0.4645 ± 0.00313 E-score.

CACGACCC: the binding signal is 0.32 ± 0.0093 E-score.

In the case of ATCGACCC, the binding signal was 0.163 ± 0.0642 E-score.

As to CTGACCCC, the binding signal worked out at 0.283 ± 0.0439 E-score.

On to ACCCTCCC, for which the binding signal stood at 0.211 ± 0.0163 E-score.

As to CACTACAA, the binding signal amounted to 0.236 ± 0.0147 E-score.

As to CCCCGAAC, the binding signal worked out at 0.181 ± 0.00559 E-score.

Consider GGAACACC, for which the binding signal came to 0.4735 ± 0.00301 E-score.

As for ACAACACG, the binding signal is 0.358 ± 0.0104 E-score.

Take ACACTTAG: the binding signal worked out at 0.355 ± 0.0376 E-score.

CGGTGTAG: the binding signal was 0.487 E-score.

On to GGGTGACA, for which the binding signal was found to be 0.302 ± 0.0147 E-score.

In the case of GCCGGGTA, the binding signal came to 0.197 ± 0.033 E-score.

Take GTAGGGTA: the binding signal worked out at 0.193 ± 0.0286 E-score.

In the case of ACTGGATC, the binding signal was 0.155 ± 0.0197 E-score.

For the sequence CACGTTCA, the binding signal was found to be 0.158 ± 0.0324 E-score.

With ACGCGAGT, the binding signal stood at 0.162 ± 0.045 E-score.

With ACACAAAT, the binding signal came to 0.167 ± 0.0837 E-score.

As to TAATGACA, the binding signal worked out at 0.203 ± 0.0464 E-score.

Turning to CCGACCGG, the binding signal stood at 0.172 ± 0.0141 E-score.

On to AACTACCC, for which the binding signal is 0.151 ± 0.011 E-score.

With AGTGTTGA, the binding signal was determined as 0.318 ± 0.0168 E-score.

Turning to GTCACACA, the binding signal was 0.215 ± 0.0441 E-score.

Take CCCCCGAC: the binding signal was 0.272 ± 0.00679 E-score.

Consider GTTGGGGA, for which the binding signal was 0.218 ± 0.00618 E-score.

For the sequence CTACAACA, the binding signal amounted to 0.161 ± 0.0103 E-score.

Regarding CGCGACCC, the binding signal is 0.169 ± 0.0418 E-score.

For the sequence GACACGCA, the binding signal was determined as 0.416 ± 0.0252 E-score.

For ACGCCCAC, the binding signal was 0.208 ± 0.00669 E-score.

Take AATAAACA: the binding signal is 0.218 ± 0.0334 E-score.

On to GGGTGTCA, for which the binding signal came to 0.4915 ± 0.00277 E-score.

As for ATCACACC, the binding signal was 0.442 ± 0.00795 E-score.

Take GTTCGGTA: the binding signal amounted to 0.156 ± 0.0218 E-score.

For the sequence GCACCCTA, the binding signal was determined as 0.226 ± 0.0182 E-score.

Consider ACACCGCG, for which the binding signal came out at 0.4808 ± 0.00187 E-score.

ACCCGAAC: the binding signal was found to be 0.173 ± 0.0027 E-score.

Regarding CGGGAATA, the binding signal amounted to 0.181 ± 0.0131 E-score.

Take AGTCAGTG: the binding signal amounted to 0.207 ± 0.0189 E-score.

In the case of CCTACACC, the binding signal worked out at 0.4819 ± 0.00223 E-score.

Take ACACGACG: the binding signal came to 0.368 ± 0.0133 E-score.

In the case of CACTGTTA, the binding signal was 0.255 ± 0.0243 E-score.

Take GGATCACA: the binding signal amounted to 0.168 ± 0.0336 E-score.

Take ACGACACT: the binding signal was found to be 0.4277 ± 0.00127 E-score.

On to CACCAAGG, for which the binding signal amounted to 0.265 ± 0.0125 E-score.

For the sequence CCCAGGTA, the binding signal was 0.203 ± 0.0198 E-score.

Consider ACCCGCCT, for which the binding signal amounted to 0.206 ± 0.00671 E-score.

As to CGTGTAAC, the binding signal came to 0.43 ± 0.0129 E-score.

Regarding AAGGGAGT, the binding signal is 0.181 ± 0.0594 E-score.

Regarding ACCACCGC, the binding signal was determined as 0.199 ± 0.00668 E-score.

As to ACCGGAGT, the binding signal turned out to be 0.25 ± 0.0191 E-score.

In the case of GAGACACA, the binding signal came to 0.241 ± 0.0428 E-score.

With AGTGATAC, the binding signal worked out at 0.265 ± 0.0283 E-score.

In the case of GGTGCGTA, the binding signal was found to be 0.161 ± 0.0186 E-score.

As to ACACTGGC, the binding signal worked out at 0.379 ± 0.00546 E-score.

With CAGGTATC, the binding signal amounted to 0.328 ± 0.00751 E-score.

CACCGAGG: the binding signal turned out to be 0.2466 ± 0.00166 E-score.

Regarding CACTCTCG, the binding signal came to 0.288 ± 0.0157 E-score.

Take CACACCAC: the binding signal worked out at 0.442 ± 0.00998 E-score.

In the case of AGAACCCC, the binding signal came to 0.182 ± 0.0559 E-score.

With GGAGTAAC, the binding signal was 0.157 ± 0.0575 E-score.

In the case of AAGCGGTG, the binding signal worked out at 0.214 ± 0.0624 E-score.

Take CTTACACC: the binding signal is 0.478 ± 0.00815 E-score.

Regarding GATGTGTA, the binding signal came to 0.19 ± 0.00781 E-score.

For TAGAGTAA, the binding signal was found to be 0.199 ± 0.00264 E-score.

Regarding CGGTATCA, the binding signal was determined as 0.312 ± 0.00867 E-score.

CGTGTAAA: the binding signal worked out at 0.435 ± 0.0253 E-score.

For the sequence ACGTGTTG, the binding signal came to 0.346 ± 0.00562 E-score.

For GGAACCCA, the binding signal amounted to 0.181 ± 0.0136 E-score.

As to GGCGTCAA, the binding signal is 0.177 ± 0.0347 E-score.

For the sequence ATATACAC, the binding signal was determined as 0.409 ± 0.0246 E-score.

As for CATCTGAC, the binding signal was 0.236 ± 0.0527 E-score.

With GGGCACAC, the binding signal came to 0.284 ± 0.0218 E-score.

Turning to ACATGGTG, the binding signal stood at 0.33 ± 0.0163 E-score.

In the case of CACCTCAC, the binding signal came to 0.354 ± 0.0133 E-score.

Regarding CAGATACA, the binding signal stood at 0.313 ± 0.0113 E-score.

Take TAGTGAGA: the binding signal turned out to be 0.154 ± 0.0331 E-score.

In the case of CTGTGTTC, the binding signal was found to be 0.175 ± 0.0413 E-score.

Turning to CACTGGAA, the binding signal worked out at 0.152 ± 0.024 E-score.

In the case of CCCCCCGG, the binding signal is 0.254 ± 0.0183 E-score.

In the case of ACACAGAT, the binding signal was 0.167 ± 0.0587 E-score.

On to CGTGTCGA, for which the binding signal is 0.404 ± 0.0138 E-score.

Consider ACCCCAGG, for which the binding signal was found to be 0.249 ± 0.0168 E-score.

Turning to ACTCCTGA, the binding signal was 0.206 ± 0.00412 E-score.

Consider CGCACCAG, for which the binding signal is 0.17 ± 0.0676 E-score.

Take ACGAGCAC: the binding signal came out at 0.226 E-score.

As for CGTGTCGC, the binding signal stood at 0.44 ± 0.0199 E-score.

As for AGCGACAC, the binding signal amounted to 0.465 ± 0.00955 E-score.

For ACCCCAGC, the binding signal came to 0.235 ± 0.0628 E-score.

Regarding CACTCTGC, the binding signal is 0.187 ± 0.0156 E-score.

For TAGGTACA, the binding signal was found to be 0.179 ± 0.00841 E-score.

Turning to TACACTAA, the binding signal is 0.381 ± 0.0182 E-score.

Turning to GCTGACAC, the binding signal is 0.444 ± 0.00725 E-score.

ACCCTAGT: the binding signal worked out at 0.269 ± 0.00753 E-score.

CCATAACA: the binding signal is 0.2144 ± 0.000806 E-score.
